A selection: hits, their analogues and other compounds. The true share with any hit is near 5.9%.
Gal4-VP16 FLuc – inhibits Gal4-VP16 luciferase reporter, ROR gamma counter-screen; Drosophila S2 Gal4-VP16 UAS-luciferase, luminescence, 20 h; Potency, µM (series often up to 53.6 µM), inactives show top-dose activity, negative = inhibition, most hits filed as inhibitors; actives 3.5% (n = 310,000); AID 2546;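 also: Gal4-VP16 expression switched on by copper sulfate through the metallothionein promoter; potency is read from the fitted curve at half-maximal effect; nearly all actives have a fitted effect of over 50% in size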
GALK inh – galactokinase (human) inhibition | P51570 | Purified GALK, Kinase-Glo residual ATP luminescence | Potency, µM (highest dose often 57.5 µM), for the others: top-dose activity change, negative = inhibition, actives largely listed as inhibitors | actives 0.007% (n = 270,000) | AID 1868; also: potency is read from the fitted curve at half-maximal effect
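Compounds were pin-transferred into ATP buffer (35 uM final), then GALK plus galactose (5 nM, 100 uM final) was added. After 1 h at room temperature, Kinase-Glo Plus was added and luminescence read after 10 min.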
RORgamma inh – blocks mouse ROR gamma transcriptional activity; Potency, µM (doses to about 53.6 µM), without a hit: at the top dose activity change, negative = inhibition, actives largely listed as inhibitors; P51450; Drosophila S2 Gal4-RORgamma UAS-luciferase reporter, 20 h; actives 5.4% (n = 310,000); AID 2551; also: potency is read from the fitted curve at half-maximal effect; nearly all actives have a fitted effect of over 60% in size
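Compounds are pin-transferred onto Drosophila Schneider cells expressing a copper-inducible Gal4–ROR gamma transactivation domain fusion. After 1 hr, copper sulfate is added to 700 uM final; luciferase is read 20 hr later.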
FBPA coupling cs – coupling enzyme interference in Giardia aldolase counter-screen | coupling enzyme system counterscreen, AmpLite Red fluorescence | actives 0.67% (n = 290,000) | activity change, negative = inhibition, % at 58.2 µM, hits read low; in the data active = activity change below about -30%
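Counterscreen lacking aldolase: glyceraldehyde-3-phosphate coupling-enzyme reagent preincubated 10 min at RT with compound (at 57.5 uM final), then substrate/coupling system with AmpLite Red added; fluorescence read at 525/598 nm after 20 min RT.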
TrxR1 inh – rat TrxR1 inhibition; actives 1% (n = 390,000); AID 588453; recombinant rTrxR1, NADPH fluorescence consumption, selenite substrate; Potency, µM (series often up to 114 µM), for the others: at the top dose activity change, negative = inhibition, usual class: inhibitors; O89049; also: potency is read from the fitted curve at half-maximal effect; nearly all actives have a fitted effect of over 65% in size
Target sequence (O89049 whole entry, looked up): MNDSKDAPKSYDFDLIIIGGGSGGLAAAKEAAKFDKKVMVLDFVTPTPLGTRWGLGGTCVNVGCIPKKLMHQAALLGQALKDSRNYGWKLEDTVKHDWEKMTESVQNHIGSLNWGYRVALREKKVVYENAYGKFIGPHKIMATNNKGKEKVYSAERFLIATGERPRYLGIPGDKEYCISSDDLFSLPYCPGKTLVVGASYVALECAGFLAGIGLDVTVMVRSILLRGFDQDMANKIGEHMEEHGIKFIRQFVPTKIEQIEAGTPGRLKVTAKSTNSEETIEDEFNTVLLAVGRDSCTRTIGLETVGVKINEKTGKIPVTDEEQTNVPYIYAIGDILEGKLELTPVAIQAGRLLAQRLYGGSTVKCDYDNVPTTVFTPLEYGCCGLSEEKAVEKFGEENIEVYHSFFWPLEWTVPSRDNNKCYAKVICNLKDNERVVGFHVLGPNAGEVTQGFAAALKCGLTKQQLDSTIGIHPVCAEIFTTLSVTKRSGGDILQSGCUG
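Rat TrxR1 (90 nM in the dispensed reagent) was pre-reduced with 400 uM NADPH for 5 min at room temperature, then incubated with compound for 15 min. After 400 uM selenite was added, NADPH fluorescence (Ex 340/Em 450 nm) was followed for 8 min.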
TrxR1 substrate – substrates of rat thioredoxin reductase 1; purified TrxR1 substrate turnover, NADPH consumption readout; Potency, µM (series often up to 114 µM), without a hit: at the top dose activity change, negative = substrate turnover; actives 0.01% (n = 390,000); AID 588456; also: potency is read from the fitted curve at half-maximal effect; nearly all actives have a fitted effect of over 50% in size
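Rat TrxR1, dispensed at 90 nM, was prereduced with 400 uM NADPH (final) for 5 min at ~22 deg C, then incubated with compound 15 min before 400 uM selenite. A first-read NADPH fluorescence drop versus no-compound background flagged substrates.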
* = called active by the depositor; i = inactive; ? = inconclusive; . = no result given; [ ] = remark or other dose. Unless noted, calls follow the shape of the dose curve; as a rule, active = well fitted curve in the direction sought with a large enough effect; inconclusive = small, poorly fitted or top-dose-only effect, or another doubt; inactive = no such curve, though single readings can be large; an effect the other way counts as inactive or inconclusive. % is scaled to controls: 0 for no effect and ±100 for the full control effect.

SMILES	Gal4-VP16 FLuc	GALK inh	RORgamma inh	FBPA coupling cs	TrxR1 inh	TrxR1 substrate
COc1ccc(CC(=O)NNC(=S)Nc2ccccc2)cc1Br	?	-1%	13µM*	1	-27%	-7%
COc1ccc(C(=O)c2coc(-c3ccccc3C(=O)O)c2C(=O)O)cc1	5%	1%	-7%	-2	-9%	-8%
O=C(CCCN1C(=O)/C(=C\c2cccs2)SC1=S)Nc1cc([N+](=O)[O-])ccc1O	20µM*	-7%	?	4	0%	1%
NCCCCCc1nnc(SCc2cccc(Cl)c2)o1	2.8µM*	0%	5.6µM*	0	17%	10%
CC(C)C[C@H](NC(=O)c1nc[nH]c1C(=O)N[C@@H](CC(C)C)C(=O)OCc1ccccc1)C(=O)OCc1ccccc1	?	.	7.1µM*	-10	11%	-15%
Cc1cc(C)n(CC(=O)N/N=C/c2cc([N+](=O)[O-])ccc2O)n1	2.8µM*	0%	2.8µM*	2	-27%	-22%
CCC(=O)Nc1ccc(-c2cc(-c3ccccc3)nc(-c3ccc(NC(=O)CC)cc3)n2)cc1	7.1µM*	0%	8.9µM*	1	5%	23%
CCCCNC(=S)Nc1ccc([N+](=O)[O-])cc1	2%	0%	-14%	-2	-20%	-12%
Cc1ccc(-c2nc3ccccn3c2Nc2ccccc2C)o1	.	.	.	.	?	149%
Cn1sc(NC(=O)c2ccc(Cl)cc2)nc1=O	-9%	2%	-13%	-4	17%	1%
CC(C)Cn1c(-c2nn(C)cc2Cl)n[nH]c1=S	?	-4%	11µM*	.	-17%	-1%
O=C1CS(=O)(=O)N(Cc2cccc(F)c2)c2ccc(Br)cc21	.	.	.	.	79µM*	-4%
CCN(CC)S(=O)(=O)c1cc(C(=O)OCC(=O)Nc2ccc(-c3nc4ccc(C)cc4s3)cc2)ccc1F	8.9µM*	.	13µM*	1	1%	51%
CCn1c(CC(C)C)n[nH]c1=S	-1%	1%	?	0	-6%[57.1 µM]	-12%
COc1cccc(/C=C2\SC(=S)N(CCCC(=O)Nc3cc(C)on3)C2=O)c1	1.4µM*	5%	2.8µM*	0	27%	2%
O=C(CCl)N1N=C(c2ccco2)CC1c1ccco1 (stereo unspecified)	?	1%	10µM*	0	2.5µM*	4%
CCN1C(=O)c2ccc(C(=O)Nc3nccs3)cc2C1=O	-27%	0%	-67%	5	-5%	-12%
C/C(=N\NC(=O)c1ccc(O)cc1O)c1cccnc1	?	-5%	5.6µM*	2	17%	-3%
COC(=O)Oc1ccc(/C=N/NC(=O)CSCc2ccc(Cl)cc2)cc1OC	16µM*	0%	-8%	6	12%	-11%
CCN(CC)CCCNC(=O)CSc1nc(C)cc(C)n1	0%	1%	3%	0	11%[57.1 µM]	14%[57.1 µM]
CCc1ccccc1NC(=S)N(Cc1ccco1)C(C)c1cccs1 (stereo unspecified)	-7%[10 µM]	-3%	11µM*	-1	12%	1%
CCCn1c(CN2CCN(C(=O)c3ccco3)CC2)nc2cc(S(=O)(=O)N(C)C)ccc21	.	.	.	.	20µM*	5%
CCOC(=O)/C(C#N)=N/Nc1c(C)n(C)n(-c2ccccc2)c1=O	11%	6%	-34%	-11	-2%[57.1 µM]	-5%[57.1 µM]
Cc1nn2c(-c3ccco3)ccnc2c1-c1ccc(Br)cc1	.	.	.	.	11%	4%[11.4 µM]
Cc1c(NC(=O)CSC(=S)N2CCCC2)c(=O)n(-c2ccccc2)n1C	.	.	.	.	8%	-3%
SMILES	Gal4-VP16 FLuc	GALK inh	RORgamma inh	FBPA coupling cs	TrxR1 inh	TrxR1 substrate
COC(=O)COn1c(-n2nc(C)cc2C)nc2ccccc2c1=O	8.9µM*	-4%	4µM*	-2	-7%	-2%
Cc1nc2c3cc(F)ccc3n(Cc3ccc(F)cc3)c2s1	-5%	0%	-5%[10 µM]	1	7%	-6%
CC(/C=N/NC(=O)c1cc(-c2ccncc2)nc2ccccc12)=C\c1ccco1	29%	2%	0%	-40*	?	1%
COc1ccccc1-c1cc(C(F)(F)F)nc(S(=O)(=O)CCCC(=O)Nc2cccnc2Cl)n1	8.9µM*	0%	4µM*	0	?	58%[57.1 µM]
COC(=O)c1ccc(CN(Cc2ccc(OC)c(OC)c2)S(=O)(=O)c2ccc(F)c(C(=O)Nc3cc(C)ccc3C)c2)cc1	.	.	.	.	18%[57.1 µM]	4%[57.1 µM]
COc1ccc(NC(=S)NN2CCN(C)CC2)cc1	-6%	-4%	-3%	-1	1%	2%
CC(=NNC(=O)c1ccncc1)c1cccc(Br)c1	.	.	.	.	13%	1%
Cn1c(=O)c2c(nc(NCc3ccccc3)n2Cc2ccccc2Cl)n(C)c1=O	.	.	.	.	6%	-1%
CCCc1cc(=O)oc2c(CN3CCN(C)CC3)c(O)c(Cl)cc12	-6%	6%	-2%	2	40µM*	i
S=c1nc(-c2cccc(Cl)c2)[nH][nH]1	?	6%	13µM*	4	-16%[57.1 µM]	0%[57.1 µM]
Cc1c(Br)c(-c2n[nH]c(=S)n2Cc2ccco2)nn1C	-3%	.	22µM*	3	12%	1%
O=C(CNc1ccc(F)cc1)N/N=C/c1c(O)ccc2ccccc12	2.8µM*	-3%	1.3µM*	-2	17%	4%
CCCCNc1ncnc2oc(-c3ccco3)c(-c3ccco3)c12	.	.	.	.	?	18%
CCc1ccc(Nc2nnc(SCC(=O)Nc3ccc(C(=O)O)cc3)s2)cc1	7.1µM*	-4%	5µM*	9	-1%	-2%
Cc1ccc(S(=O)(=O)Oc2cccc(/C=N/n3cnnc3)c2)cc1	?	2%	2%	-21	6%	0%
OCC[C@@H]1C[C@H](O)[C@@H](O)[C@@]2(CCc3ccccc3O2)O1	11%	.	7%	0	2%	0%
CCOc1ccc(NC(=S)NCc2cccnc2)cc1	14%	0%	-14%	5	28%[11.4 µM]	-14%[11.4 µM]
COc1cccc(-n2c(SCC(=O)Nc3sc4c(c3C(N)=O)CCC4)nc3ccccc3c2=O)c1	-9%	.	7%	-1	-25%[57.1 µM]	15%[57.1 µM]
CC(=O)OCC1O[C@@H](O[C@@H]2C[C@H]3C(C)(C)[C@H](OC(C)=O)CC[C@]3(C)[C@H]3CC[C@]45C[C@]4(CC[C@H]5[C@@H](C)C[C@@H](O)[C@H](O)C(C)(C)O)[C@@]32C)[C@H](O)[C@@H](O)[C@@H]1O (stereo partly specified)	3.2µM*	.	0.89µM*	-12	.	.
c1ccc(N=Nc2cn[nH]c2-c2ccco2)cc1	5%	0%	25%	-2	-8%	-11%
COC(=O)N/N=C1\CCCc2ccccc21	1%	2%	20%	0	5%	-2%
N#Cc1c(F)cccc1NCc1cccnc1	5%	4%	14%	0	-5%[57.1 µM]	14%[57.1 µM]
COc1cc(Nc2ncc3c(n2)CCN(Cc2cc(Br)cs2)C3)cc(OC)c1	.	.	.	.	2%[57.1 µM]	-6%[57.1 µM]

Source: PubChem (National Center for Advancing Translational Sciences (NCATS))
